Consider ten compounds from PubChem BioAssay (EPA / NIEHS).

“And” between values parts separate entries of the source, which are not always exact repeats. Equal entries are not always repeated. Results filed as inconclusive are left out. More than one record can exist for a structure, and the calls need not agree. The source made the active and inactive calls. Rule for the calls, unless noted: active = hit-call score of the fitted dose curve at least 0.9, where 1 is the maximum; inconclusive = response in the unintended direction; inactive = score below 0.9.

Assay [1] addresses rat Serotonin Transporter (SERT), Slc6a4 (gene 25553) (UniProt P31652). The assay can be described thus: NVS_TR_rSERT: NovaScreen (NVS) Transporter Assay for rat Serotonin Transporter (SERT) (AID 2283375). In a few lines:
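Filtration-based radiodetection quantified loss of specific radioligand binding in rat forebrain membranes after 1 hour of chemical exposure, relative to DMSO. Chemicals were first tested in duplicate at 25 uM.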

The target in assay [2] is mouse Estrogen Receptor alpha (Era), Esr1 (gene 13982) (UniProt P19785). Put plainly: NVS_NR_mERa: NovaScreen (NVS) Nuclear Receptor Binding Assay for mouse Estrogen Receptor alpha (Era) (AID 2283378).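 Note: hit means loss of bound radioligand signal relative to DMSO.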 A digest of the protocol:
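Extracted mouse Era incubated with tritiated or iodinated radioligand plus test chemical, 18 h. Bound fraction separated on filters, counted by scintillation. DMSO = negative control/baseline; duplicate single-point at 25 uM, then concentration-response follow-up.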

Assay [3] deals with Estrogen receptor beta (Homo sapiens) (UniProt Q92731). The assay can be described thus: OT_ER_ERbERb_1440: Odyssey Thera (OT) 24-hour HEK293T Protein-Complementation Assay for Estrogen Receptor-beta/-beta Homodimer (AID 2283380).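 Note: fluorescence gain from ER beta LBD homodimer complementation read by laser scanning cytometry; scored as signal increase over DMSO baseline for both agonists and antagonists.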 A digest of the protocol: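 Fluorescence increase, nuclear for agonists or whole-cell for antagonists, relative to DMSO vehicle, quantified by laser scanning cytometer after fixation and Draq5 staining. Readout from 24 h treatment of HEK293T cells carrying complementation-paired ER beta LBD (aa 310-547).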
Estrogen receptor beta (Homo sapiens), sequence (Q92731 whole entry, looked up, the tested form may be a part): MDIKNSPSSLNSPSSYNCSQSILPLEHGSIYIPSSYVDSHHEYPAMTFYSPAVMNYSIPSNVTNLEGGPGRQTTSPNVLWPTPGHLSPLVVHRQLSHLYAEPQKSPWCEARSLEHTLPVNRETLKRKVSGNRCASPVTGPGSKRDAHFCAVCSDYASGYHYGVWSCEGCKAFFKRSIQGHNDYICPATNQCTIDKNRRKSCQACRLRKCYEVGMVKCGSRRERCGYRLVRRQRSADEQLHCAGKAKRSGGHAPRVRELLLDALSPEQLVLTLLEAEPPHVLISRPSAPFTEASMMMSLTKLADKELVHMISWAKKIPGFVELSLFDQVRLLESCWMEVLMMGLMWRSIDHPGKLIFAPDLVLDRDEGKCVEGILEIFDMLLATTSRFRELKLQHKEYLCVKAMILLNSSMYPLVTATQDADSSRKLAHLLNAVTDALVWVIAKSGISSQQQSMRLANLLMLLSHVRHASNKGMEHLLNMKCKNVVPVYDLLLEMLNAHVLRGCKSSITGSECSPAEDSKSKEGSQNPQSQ

The target of assay [4] is Estrogen receptor (Homo sapiens) (UniProt P03372). The assay can be described thus: OT_ERa_GFPERaERE_0480: Odyssey Thera (OT) 8-hour HeLa Transcription Induction Assay for Estrogen Receptor (AID 2283381; active = hit-call score of the fitted dose curve at least 0.9, where 1 is the maximum; inactive = score below 0.9). A digest of the protocol: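 Fluorescent reporter signal, imaged by microscopy and scored with image-analysis algorithms, was taken 8 h after chemical dosing of HeLa cells; activity was fitted upward relative to DMSO.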
Estrogen receptor (Homo sapiens), sequence (P03372 whole entry, looked up): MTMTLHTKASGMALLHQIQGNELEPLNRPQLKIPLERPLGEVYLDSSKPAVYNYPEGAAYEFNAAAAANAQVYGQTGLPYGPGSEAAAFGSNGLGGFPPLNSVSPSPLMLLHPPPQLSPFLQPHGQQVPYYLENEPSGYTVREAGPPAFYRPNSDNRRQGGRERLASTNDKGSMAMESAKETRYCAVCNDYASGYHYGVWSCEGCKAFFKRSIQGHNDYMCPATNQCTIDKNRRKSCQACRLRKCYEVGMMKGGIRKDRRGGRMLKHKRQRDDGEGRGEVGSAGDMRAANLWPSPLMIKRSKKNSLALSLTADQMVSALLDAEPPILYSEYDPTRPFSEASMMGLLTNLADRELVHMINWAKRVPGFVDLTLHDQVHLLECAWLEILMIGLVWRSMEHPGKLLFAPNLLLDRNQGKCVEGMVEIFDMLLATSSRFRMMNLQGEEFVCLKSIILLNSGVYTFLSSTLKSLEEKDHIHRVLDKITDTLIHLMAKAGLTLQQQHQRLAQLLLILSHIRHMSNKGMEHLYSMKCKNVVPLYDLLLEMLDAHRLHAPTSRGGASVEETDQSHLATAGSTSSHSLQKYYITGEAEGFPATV

For assay [5] the target is unchanged. The assay can be described thus: OT_ERa_GFPERaERE_0120: Odyssey Thera (OT) 2-hour HeLa Transcription Induction Assay for Estrogen Receptor (AID 2283382). A digest of the protocol:
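HeLa, 384-well, 2 h chemical exposure; GFP reporter induction (ERE), fluorescence microscopy; high content image analysis; positive fitting direction vs DMSO.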

The target of assay [6] is Bile acid receptor (Homo sapiens) (UniProt Q96RI1). The assay can be described thus: OT_FXR_FXRSRC1_0480: Odyssey Thera (OT) 8-hour HEK293T Protein-Complementation Assay for Farnesoid X receptor/SRC-1 Co-activator (AID 2283383). In a few lines: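 Human kidney HEK293T cells carried FXR/SRC-1 fragment-complementation constructs. Compounds were added and incubated 8 h. Reporter reassembly upon receptor–co-activator interaction was then quantified by fluorescence, with curves fitted in the positive direction relative to DMSO.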
Bile acid receptor (Homo sapiens), sequence (Q96RI1 whole entry, looked up, the tested form may be a part): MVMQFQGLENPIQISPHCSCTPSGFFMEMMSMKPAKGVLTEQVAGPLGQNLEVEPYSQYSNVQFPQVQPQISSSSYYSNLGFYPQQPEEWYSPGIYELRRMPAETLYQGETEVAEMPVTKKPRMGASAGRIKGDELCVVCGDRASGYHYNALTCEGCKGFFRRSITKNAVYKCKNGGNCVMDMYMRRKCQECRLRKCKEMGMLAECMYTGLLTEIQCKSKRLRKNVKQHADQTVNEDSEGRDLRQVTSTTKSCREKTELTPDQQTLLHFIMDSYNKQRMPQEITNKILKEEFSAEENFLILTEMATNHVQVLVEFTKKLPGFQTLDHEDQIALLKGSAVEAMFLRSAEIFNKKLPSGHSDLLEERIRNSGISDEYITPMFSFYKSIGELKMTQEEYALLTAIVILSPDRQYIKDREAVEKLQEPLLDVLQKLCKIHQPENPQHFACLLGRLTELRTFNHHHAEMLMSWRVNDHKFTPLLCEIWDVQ

Assay [7] shares this target. The assay can be described thus: OT_FXR_FXRSRC1_1440: Odyssey Thera (OT) 24-hour HEK293T Protein-Complementation Assay for Farnesoid X receptor/SRC-1 Co-activator (AID 2283384). A digest of the protocol:
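Compounds are applied to human kidney HEK293T cells expressing bait and prey fused to reporter protein fragments; after 24 h, reconstituted reporter fluorescence is measured. Activity is fitted as signal gain over DMSO.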

The target in assay [8] is Retinoic acid receptor RXR-alpha (Homo sapiens) (UniProt P19793). Put plainly: OT_NURR1_NURR1RXRa_0480: Odyssey Thera (OT) 8-hour HEK293T Protein Complementation Assay for Nurr1/retinoid X receptor (RXR) (AID 2283385). In a few lines: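 8 h compound exposure, HEK293T; Nurr1/RXRα fragment complementation; fluorescence intensity; positive fitting direction vs DMSO baseline.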
Retinoic acid receptor RXR-alpha (Homo sapiens), sequence (P19793 whole entry, looked up, the tested form may be a part): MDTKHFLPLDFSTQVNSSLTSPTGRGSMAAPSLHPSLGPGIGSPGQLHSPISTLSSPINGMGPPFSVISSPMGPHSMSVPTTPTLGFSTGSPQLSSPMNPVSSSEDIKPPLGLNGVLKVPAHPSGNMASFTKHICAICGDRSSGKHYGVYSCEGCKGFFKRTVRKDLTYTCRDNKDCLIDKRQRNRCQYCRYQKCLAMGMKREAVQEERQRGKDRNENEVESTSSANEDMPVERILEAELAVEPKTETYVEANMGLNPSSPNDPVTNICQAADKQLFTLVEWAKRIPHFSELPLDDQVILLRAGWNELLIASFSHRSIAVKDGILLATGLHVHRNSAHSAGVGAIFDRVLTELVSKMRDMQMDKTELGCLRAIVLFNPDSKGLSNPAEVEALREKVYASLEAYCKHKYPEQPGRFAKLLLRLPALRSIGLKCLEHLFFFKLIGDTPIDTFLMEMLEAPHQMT

For assay [9] the target is unchanged. Put plainly: OT_NURR1_NURR1RXRa_1440: Odyssey Thera (OT) 24-hour HEK293T Protein Complementation Assay for Nurr1/retinoid X receptor (RXR) (AID 2283386). In a few lines:
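Interaction of Nurr1 with RXRα brings fused reporter fragments together in human HEK293T cells, restoring a functional reporter. Fluorescence intensity is measured 24 h after chemical treatment, and values are analysed in the positive direction against DMSO.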

Assay [10] is described as follows: CEETOX_H295R_11DCORT: CeeTox H295R High-throughput Steroidogenesis Assay for 11-Deoxycortisol (11DCORT) (AID 2283432; active = hit-call score of the fitted dose curve at least 0.9, where 1 is the maximum; inactive = score below 0.9;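 note: human adrenal H295R cells prestimulated with 10 µM forskolin for 48 h; 11-deoxycortisol secreted into the medium measured by LC-MS/MS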). The conditions noted are these: actives raise or lower the signal. In a few lines: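 Steroidogenesis in human H295R cells: 48 h chemical exposure after forskolin priming, 11-deoxycortisol measured by LC-MS/MS.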
A short description of assay [11]: CEETOX_H295R_OHPREG: CeeTox H295R High-throughput Steroidogenesis Assay for OH-Pregnenolone (OHPREG) (AID 2283434; active = hit-call score of the fitted dose curve at least 0.9, where 1 is the maximum; inactive = score below 0.9). The conditions noted are these: actives raise or lower the signal. In a few lines:
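Hormone levels in spent medium were measured by tandem mass spectrometry following liquid-liquid extraction. Cells (H295R) had been forskolin-stimulated (10 uM, 48 h) before a 48 h chemical exposure at 0.1% DMSO, with activity fitted in both directions against DMSO.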

A short description of assay [12]: CEETOX_H295R_OHPROG: CeeTox H295R High-throughput Steroidogenesis Assay for OH-Progesterone (OHPROG) (AID 2283435; active = hit-call score of the fitted dose curve at least 0.9, where 1 is the maximum; inactive = score below 0.9;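 for AC50: human adrenal H295R cells primed 48 h with 10 µM forskolin; 17alpha-hydroxyprogesterone secreted into medium measured by HPLC-MS/MS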). The note with it: actives raise or lower the signal. A digest of the protocol:
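H295R, 10 uM forskolin prestim 48 h; cmpd in 0.1% DMSO 48 h; medium MTBE-extracted, HPLC-MS/MS for OH-progesterone; 7-pt std curve; bidirectional fit vs DMSO; MTT viability, chemicals diluted until viability >/=70%.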

A short description of assay [13]: CEETOX_H295R_CORTIC: CeeTox H295R High-throughput Steroidogenesis Assay for Corticosterone (CORTIC) (AID 2283437; active = hit-call score of the fitted dose curve at least 0.9, where 1 is the maximum; inactive = score below 0.9;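 note: corticosterone secreted into medium quantified by mass spectrometry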). The note with it: actives raise or lower the signal. In a few lines: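 Corticosterone secreted into medium is measured by reverse-phase HPLC with tandem MS following liquid-liquid extraction. Cells are forskolin-stimulated (10 uM, 48 h) before 48 h test exposure; activity fitted in both directions against DMSO.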

Assay [14] is described as follows: CEETOX_H295R_CORTISOL: CeeTox H295R High-throughput Steroidogenesis Assay for Cortisol (AID 2283438; active = hit-call score of the fitted dose curve at least 0.9, where 1 is the maximum; inactive = score below 0.9;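 note: cortisol secreted into medium quantified by LC-MS/MS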). The note with it: actives raise or lower the signal. In a few lines:
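Forskolin 10 uM 48 h prestim → test cmpd in DMSO (0.1% final) 48 h → medium MTBE-extracted → LC-MS/MS cortisol vs 7-pt std curve. Gain/loss of signal fitted vs DMSO. MTT viability in same wells.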

Assay [15] can be described thus: CEETOX_H295R_DOC: CeeTox H295R High-throughput Steroidogenesis Assay for DOC (AID 2283439; active = hit-call score of the fitted dose curve at least 0.9, where 1 is the maximum; inactive = score below 0.9). The conditions noted are these: actives raise or lower the signal. A digest of the protocol: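 Readout: 11-deoxycorticosterone in culture medium by reverse-phase C18 HPLC with ESI+ tandem MS after MTBE extraction. Cells: H295R, forskolin-primed (10 uM, 48 h), chemical-treated 48 h; DMSO 0.1% final. Activity fitted bidirectionally versus DMSO.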

In assay [16] the target is Peroxisome proliferator-activated receptor gamma (Homo sapiens) (UniProt P37231). The assay can be described thus: OT_PPARg_PPARgSRC1_0480: Odyssey Thera (OT) 8-hour Protein-Complementation Assay for Peroxisome Proliferator-activated Receptor Gamma / SRC-1 Co-activator (AID 2283387).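 Note: nuclear to cytoplasmic split Venus YFP fluorescence ratio reporting PPARg SRC-1 interaction.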 A digest of the protocol: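 Split-YFP (IFP1/IFP2) PPARg/SRC-1 reporter, HEK293T, 37 °C, 5% CO2; 8 h compound; formaldehyde fix + Draq5; high-content imaging, N/C ratio, ≥350 cells/image, positive direction vs DMSO.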
Peroxisome proliferator-activated receptor gamma (Homo sapiens), sequence (P37231 whole entry, looked up): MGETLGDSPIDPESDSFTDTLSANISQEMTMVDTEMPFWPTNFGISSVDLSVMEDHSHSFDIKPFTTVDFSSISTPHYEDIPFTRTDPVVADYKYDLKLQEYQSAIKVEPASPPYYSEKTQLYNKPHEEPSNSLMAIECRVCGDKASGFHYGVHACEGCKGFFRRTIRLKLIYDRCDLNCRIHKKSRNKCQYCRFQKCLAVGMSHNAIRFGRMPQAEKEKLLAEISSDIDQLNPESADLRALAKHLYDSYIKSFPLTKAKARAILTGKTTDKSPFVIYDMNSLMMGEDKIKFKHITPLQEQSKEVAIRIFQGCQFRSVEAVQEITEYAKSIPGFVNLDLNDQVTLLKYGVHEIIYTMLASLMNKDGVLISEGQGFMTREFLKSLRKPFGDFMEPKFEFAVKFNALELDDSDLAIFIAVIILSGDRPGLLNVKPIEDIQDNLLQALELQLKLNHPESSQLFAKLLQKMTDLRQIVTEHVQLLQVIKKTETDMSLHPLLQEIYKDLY

The target is the same in assay [17]. The assay can be described thus: OT_PPARg_PPARgSRC1_1440: Odyssey Thera (OT) 24-hour Protein-Complementation Assay for Peroxisome Proliferator-activated Receptor Gamma/ SRC-1 Co-activator (AID 2283388).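 Note: nuclear to cytoplasmic ratio of reconstituted Venus YFP fluorescence in fixed imaged cells.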 A digest of the protocol: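 Protein-fragment complementation between PPARg and coactivator SRC-1 was measured by fluorescence imaging in transiently transfected HEK293T cells after 24 h treatment. Signal was quantified as N/C ratio in the 488 nm channel, with DMSO as negative control.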

The target in assay [18] is human Dopamine Transporter (DAT), SLC6A3 (gene 6531) (UniProt Q01959). Put plainly: NVS_TR_hDAT: NovaScreen (NVS) Transporter Assay for human Dopamine Transporter (DAT) (AID 2283374).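 Note: activity means loss of bound radioligand signal relative to DMSO.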 In a few lines:
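Test chemicals were first screened in duplicate at 25 uM, with actives retested as concentration series. Displacement of a specific radioligand from cell-free human dopamine transporter was measured after 1 h by filtration and scintillation counting.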

In assay [19] the target is human Norepinephrine Transporter (NET), SLC6A2 (gene 6530) (UniProt P23975). The assay can be described thus: NVS_TR_hNET: NovaScreen (NVS) Transporter Assay for human Norepinephrine Transporter (NET) (AID 2283377).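 For AC50: displacement of radioligand from human NET seen as loss of scintillation signal.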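 Note: cell-free membrane protein extracted from CHO cells expressing human NET.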 A digest of the protocol:
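Scintillation counts of filter-retained radioligand served as the readout, taken 1 h post-dosing in a cell-free CHO-derived system. Test chemicals ran first at 25 uM in duplicate; confirmed hits were retested across concentrations.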

mouse Estrogen Receptor alpha (Era), Esr1 (gene 13982), sequence (P19785 whole entry, looked up): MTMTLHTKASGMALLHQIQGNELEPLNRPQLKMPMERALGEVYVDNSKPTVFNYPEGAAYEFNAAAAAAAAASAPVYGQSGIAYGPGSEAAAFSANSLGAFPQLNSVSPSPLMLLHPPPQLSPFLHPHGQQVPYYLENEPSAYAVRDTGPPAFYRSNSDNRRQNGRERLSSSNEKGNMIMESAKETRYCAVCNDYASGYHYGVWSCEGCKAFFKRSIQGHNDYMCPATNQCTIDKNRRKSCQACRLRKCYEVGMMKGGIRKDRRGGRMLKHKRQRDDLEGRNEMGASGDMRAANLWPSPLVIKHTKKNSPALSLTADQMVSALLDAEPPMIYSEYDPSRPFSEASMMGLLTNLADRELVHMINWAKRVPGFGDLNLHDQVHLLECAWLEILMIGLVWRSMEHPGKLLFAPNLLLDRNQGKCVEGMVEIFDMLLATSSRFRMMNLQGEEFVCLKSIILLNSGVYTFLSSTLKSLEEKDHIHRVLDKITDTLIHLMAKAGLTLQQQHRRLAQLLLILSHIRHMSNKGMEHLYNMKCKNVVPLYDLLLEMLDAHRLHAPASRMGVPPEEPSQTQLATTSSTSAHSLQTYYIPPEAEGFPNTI
human Dopamine Transporter (DAT), SLC6A3 (gene 6531), sequence (Q01959 whole entry, looked up): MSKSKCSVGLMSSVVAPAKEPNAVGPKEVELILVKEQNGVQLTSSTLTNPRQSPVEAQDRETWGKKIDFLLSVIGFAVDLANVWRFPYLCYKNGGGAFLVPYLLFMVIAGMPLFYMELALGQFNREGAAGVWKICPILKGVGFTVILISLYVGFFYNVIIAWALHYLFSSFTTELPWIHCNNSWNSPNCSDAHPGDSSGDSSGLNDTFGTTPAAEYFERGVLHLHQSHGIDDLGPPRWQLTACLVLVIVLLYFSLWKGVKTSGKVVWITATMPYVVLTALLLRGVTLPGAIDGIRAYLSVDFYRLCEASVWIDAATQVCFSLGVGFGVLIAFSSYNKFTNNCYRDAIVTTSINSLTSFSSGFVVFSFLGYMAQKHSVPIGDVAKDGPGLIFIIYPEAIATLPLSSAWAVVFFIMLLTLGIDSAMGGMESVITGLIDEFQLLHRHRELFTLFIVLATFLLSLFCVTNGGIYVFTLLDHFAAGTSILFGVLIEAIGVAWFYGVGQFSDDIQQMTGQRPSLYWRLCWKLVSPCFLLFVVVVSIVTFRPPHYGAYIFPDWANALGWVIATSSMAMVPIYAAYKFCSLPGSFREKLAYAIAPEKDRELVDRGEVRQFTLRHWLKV
human Norepinephrine Transporter (NET), SLC6A2 (gene 6530), sequence (P23975 whole entry, looked up): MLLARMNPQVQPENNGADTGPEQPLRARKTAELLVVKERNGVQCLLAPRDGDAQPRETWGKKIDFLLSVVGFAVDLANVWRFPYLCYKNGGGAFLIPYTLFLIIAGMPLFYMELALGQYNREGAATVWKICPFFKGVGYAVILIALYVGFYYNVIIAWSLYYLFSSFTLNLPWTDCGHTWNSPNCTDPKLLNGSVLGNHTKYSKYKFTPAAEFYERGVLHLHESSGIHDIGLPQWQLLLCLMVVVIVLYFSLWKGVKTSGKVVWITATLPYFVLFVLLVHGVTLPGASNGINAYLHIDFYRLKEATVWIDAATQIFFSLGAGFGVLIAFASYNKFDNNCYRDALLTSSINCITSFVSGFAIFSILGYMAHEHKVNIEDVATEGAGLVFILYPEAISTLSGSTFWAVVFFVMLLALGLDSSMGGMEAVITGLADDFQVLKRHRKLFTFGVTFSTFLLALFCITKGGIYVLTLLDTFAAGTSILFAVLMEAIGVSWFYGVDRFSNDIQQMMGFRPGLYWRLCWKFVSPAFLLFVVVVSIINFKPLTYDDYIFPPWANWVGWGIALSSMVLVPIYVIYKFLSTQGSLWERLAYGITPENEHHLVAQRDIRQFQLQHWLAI

For the compound `CCOC(=O)c1ccc(O)cc1`, the compound was called inactive in assay [1], in assay [2], in [3], in [4], in [5] and in assay [6]. Moreover, the result in assay [7], in assay [8], in assay [9], in assay [11], in assay [13] and in [14] was inactive. Moreover, the AC50 in assay [3] was 28.6 µM (active) and 25.9 µM (active) and 32.9 µM (active); in assay [10], 85.1 µM (active); in assay [12], 31 µM (active); in assay [15], 37.7 µM (active).

As for `CC(=O)[C@H]1CC[C@H]2[C@@H]3CCC4=CC(=O)CC[C@]4(C)[C@H]3CC[C@]12C`, the AC50 was 17.4 µM (active) in [2] and 7.97 µM (active) in [11]. For the same compound, the call in assay [2], in [3], in assay [4], in [5], in assay [8] and in assay [9] was inactive. Further, the compound was called inactive in assay [16], in assay [17] and in assay [12].

Regarding `CCCCCCC(C)OC(=O)COc1nc(F)c(Cl)c(N)c1Cl` (stereo not given), the compound was called inactive in assay [18], in assay [8] and in assay [9]. In addition, the results for the AC50 in assay [3] and in assay [8] were 72.8 µM (active) and 79.2 µM (active), respectively.

As for `COc1c(Cl)ccc(Cl)c1C(=O)O`, the call in assay [1], in assay [3], in assay [4], in assay [5], in assay [9] and in assay [16] was inactive. Besides, in assay [17], the compound was called inactive.

On to `N[C@@H](Cc1cc(I)c(Oc2ccc(O)c(I)c2)c(I)c1)C(=O)O`, for which, in assay [2], the AC50 was 1.65 µM (active) and 20 µM (active) and 4.66 µM (active). In addition, the compound was called inactive in [2], in [4], in assay [5], in [16] and in assay [17].

On to `C[C@]12CC[C@@H]3c4ccc(O)cc4C[C@@H](CCCCCCCCCS(=O)CCCC(F)(F)C(F)(F)F)[C@H]3[C@@H]1CC[C@@H]2O` (stereo not given in full), for which, in assay [2], the AC50 was 3.4 µM (active) and 2.01 µM (active). The outcome in [2], in assay [6], in assay [7], in assay [8], in assay [9] and in assay [16] was inactive. Further, the outcome in assay [17] was inactive.

In the case of `N#CSCSc1nc2ccccc2s1`, the concentration at half-maximal activity (AC50) in assay [18] was 13.7 µM (active) and 3.9 µM (active); in assay [19], 11.2 µM (active); in assay [4], 88.1 µM (active); in [9], 11.6 µM (active). For the same compound, the compound was called inactive in assay [19], in [3], in [5], in assay [8], in [16] and in [17].

For the compound `COCCO`, the compound was called inactive in [4], in assay [5], in [8], in [9], in [16] and in assay [17].

`COC(=O)c1ccccc1C(=O)O`: the compound was called inactive in assay [3], in assay [4], in [5], in [8], in [9] and in assay [16]. For the same compound, in assay [17], the result was inactive.

On to `CCCN(CCC)c1c([N+](=O)[O-])cc(C(F)(F)F)c(N)c1[N+](=O)[O-]`, for which the outcome in assay [3], in assay [16] and in [17] was inactive. For the same compound, the AC50 is 1.3 µM (active) in assay [4]; 0.895 µM (active) in assay [5]; 56.9 µM (active) in assay [6]; 50 µM (active) in [7]; 32.7 µM (active) and 55.6 µM (active) in [8]; 35.9 µM (active) and 34.9 µM (active) in assay [9].
